Screens deposited in PubChem by NMMLSC.
Autofluor Jurkat = counter-screen for VLA-4 integrin: compound autofluorescence in Jurkat cells | flow cytometry; stronger effect = higher value; 1 = vehicle-only cell background | fluorescence ratio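 (tested at 10 µM compound in the well)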 | 0.61% of 24,000 active;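 active = fluorescence ratio above 2.44, which is 1 plus 3 SD of all ratios; inconclusive = signal too bright to measure linearly, ratio around 10 or more; inactive = fluorescence ratio below 2.44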;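 note: green fluorescence of cells measured with 488 nm excitation and 530 nm emission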
FPRL1 binder = ligands of human FPRL1, also counter-screen for FPR ligands; AID 441; inhibition, % (no concentration beside the values); FPRL1-expressing cells, fluorescent ligand binding inhibition, flow cytometry; 0.3% of 24,000 active; P25090;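 note: 0% = buffer alone and 100% = receptor blocker peptide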
VLA-4 antagonist = inhibitors of LDV-FITC ligand binding to Mn2+-activated human VLA-4 integrin | P13612 | Jurkat cells, LDV-FITC binding with Mn2+, flow cytometry; 100% = Mn2+-driven binding gain fully reversed | inhibition, % at 10 µM (by protocol) | 0.2% of 24,000 active;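 active = inhibition above 50%; inconclusive = compound itself fluorescent, judged against control cell fluorescence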;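 note: 0% = Mn2+ stimulated cells lacking compound and 100% = ligand binding without Mn2+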
VLA-4 agonist = allosterically activates the human VLA-4 integrin. P13612. Jurkat cells, LDV-FITC binding, flow cytometry. activation, % at 10 µM (by protocol). 24,000 tested, under 10 active;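 active = fluorescent ligand binding to cells raised by more than 40% of the manganese-induced maximum; inconclusive = compound's own fluorescence above 85% of the ligand control signal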;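 note: 0% = ligand binding without compound and 100% = manganese-stimulated maximal binding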
FPR binder = human FPR ligand, with FPRL1 counter-screen; P21462; FPR-expressing cells, fluorescent ligand binding, flow cytometry; inhibition, % (test concentration not listed); 0.74% of 24,000 active;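 note: 0% = buffer wells and 100% = receptor blocker peptide wells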
Target sequence (P21462 whole entry, looked up): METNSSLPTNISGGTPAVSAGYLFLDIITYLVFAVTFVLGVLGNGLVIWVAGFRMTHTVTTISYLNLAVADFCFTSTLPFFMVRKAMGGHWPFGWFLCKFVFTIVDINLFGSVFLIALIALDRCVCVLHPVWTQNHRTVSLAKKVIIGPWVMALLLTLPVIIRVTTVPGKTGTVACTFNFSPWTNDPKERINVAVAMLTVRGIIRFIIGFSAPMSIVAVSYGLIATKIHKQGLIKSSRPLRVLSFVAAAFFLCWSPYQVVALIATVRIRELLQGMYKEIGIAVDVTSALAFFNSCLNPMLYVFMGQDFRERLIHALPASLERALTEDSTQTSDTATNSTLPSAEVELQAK
26S disassembly = blocks ATP-dependent breakdown of the yeast 26S proteasome; inhibition of disassembly, % (test concentration not listed); 0.2% of 24,000 active; anti-FLAG beads, GFP-proteasome disassembly, flow cytometry;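 active = inhibition of disassembly above about 33%, limit read from the data; inconclusive = likely self-fluorescent, control bead median signal at least 40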;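 note: plate controls were ATP control with full disassembly for no effect and ATP-gamma-S intact proteasomes for full effect; higher percent means more bead fluorescence retained so stronger block of disassembly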
The depositor's hits bear a star. Hits are enriched below; roughly 1.9% of the tested compounds scored in any of these assays. Cut-off read from the data, not from the text of the source, unless noted: active = inhibition above about 30%; inconclusive = no clear call, values can overlap the other calls; inactive = below that.

COC(=O)C1=[N+]([O-])OC(C(=O)OC)C1c1c[nH]c2ccccc12 (stereo not given) was read as Autofluor Jurkat 1.01, FPRL1 binder 76.9*, VLA-4 antagonist -4.0, VLA-4 agonist 6.0, FPR binder 35.3* and 26S disassembly -0.7.
Cc1ccc(C)c(N2CCN(S(=O)(=O)c3c(C)noc3/C=C/N(C)C)CC2)c1 was read as Autofluor Jurkat 1.03, FPRL1 binder 1.2, VLA-4 antagonist inconclusive, VLA-4 agonist -3.0, FPR binder -7.7 and 26S disassembly 48.8*.
`O=C(Nc1ccc(S(=O)(=O)NC2CCCC2)cc1)c1cnccn1` gave Autofluor Jurkat 0.98, FPRL1 binder -3.4, VLA-4 antagonist 9.0, VLA-4 agonist 4.0, FPR binder 2.8 and 26S disassembly 0.5.
Cc1noc(/C=C/N(C)C)c1S(=O)(=O)N1CCN(c2ccccc2)CC1 was read as Autofluor Jurkat 1.15, FPRL1 binder 6.9, VLA-4 antagonist -20.0, VLA-4 agonist -1.0, FPR binder 10.0 and 26S disassembly -0.6.
Screening CNc1nn(-c2cccc(Cl)c2)nc1N returned Autofluor Jurkat 8.09*, FPRL1 binder 90.3*, VLA-4 antagonist inconclusive, VLA-4 agonist inconclusive, FPR binder -8.6 and 26S disassembly inconclusive.
For Cc1[nH]n2c(=O)c3c(nc2c1-c1ccc(Cl)cc1)CCC3 the results were FPRL1 binder -0.4 and FPR binder 50.6*.
Screening COc1ccc(S(=O)(=O)C(C#N)c2nc3ccccc3nc2N2CCCC(C)C2)cc1 (stereo not given) returned Autofluor Jurkat 2.95*, FPRL1 binder -5.1, VLA-4 antagonist inconclusive, VLA-4 agonist inconclusive, FPR binder 5.4 and 26S disassembly -3.0.
For N#Cc1nc(COc2ccccc2F)oc1NCc1ccc(F)cc1 the results were Autofluor Jurkat 1.24, FPRL1 binder -5.5, VLA-4 antagonist -29.0, VLA-4 agonist 2.0, FPR binder 3.5 and 26S disassembly 0.5.
For COc1ccc(CCNc2oc(COc3ccccc3F)nc2C#N)cc1 the results were Autofluor Jurkat 1.18, FPRL1 binder -4.9, VLA-4 antagonist 18.0, VLA-4 agonist 2.0, FPR binder 4.9 and 26S disassembly 48.5*.
For Clc1ccc(Cn2c(CN3CCCC3)nc3ccccc32)cc1 the results were Autofluor Jurkat 0.99, FPRL1 binder 8.5, VLA-4 antagonist 10.0, VLA-4 agonist -7.5, FPR binder 3.6 and 26S disassembly 0.8.
For CCOCCn1c(=O)c2c(nc3n2CCN3c2ccc(CC)cc2)n(C)c1=O the results were Autofluor Jurkat 1.08, FPRL1 binder -1.7, VLA-4 antagonist -7.0, VLA-4 agonist 1.0, FPR binder -0.5 and 26S disassembly 1.5.
For CN(C)c1nc(N(C)C)nc(N(C)C)n1 the results were Autofluor Jurkat 1.04, FPRL1 binder 0.2, VLA-4 antagonist -14.0, VLA-4 agonist 8.0, FPR binder 51.6* and 26S disassembly 0.9.
Cc1cc(C)cc(-n2cc3c(=O)n(C)c(=O)n(C)c3c2)c1 was read as Autofluor Jurkat 1.01, FPRL1 binder 24.2, VLA-4 antagonist -13.0, VLA-4 agonist -5.0, FPR binder 31.6* and 26S disassembly -0.2.
Screening Cc1ccc2oc(=O)c3cc(C(=O)N4CCN(c5ncccn5)CC4)sc3c2c1 returned Autofluor Jurkat 1.27, FPRL1 binder 5.7, VLA-4 antagonist 15.0, VLA-4 agonist -5.0, FPR binder 7.5 and 26S disassembly -0.2.
`O=c1ccc2cc3c([nH]c4ccc(Br)cc43)oc-2c1O` gave Autofluor Jurkat 6.56*, FPRL1 binder -0.5, VLA-4 antagonist inconclusive, VLA-4 agonist inconclusive, FPR binder -19.5 and 26S disassembly -1.3.
For OCc1nc2ccccc2n1CC(O)Cn1ccc2ccccc21 (stereo not given) the results were Autofluor Jurkat 1.05, FPRL1 binder 51.2*, VLA-4 antagonist -2.5, VLA-4 agonist -3.0, FPR binder 37.4* and 26S disassembly 1.1.
`COc1cccc2sc(Nc3nnc(-c4ccc(F)cc4)o3)nc12` gave Autofluor Jurkat 1.06, VLA-4 antagonist 90.0* and VLA-4 agonist 0.0.
Screening O=C(NCCN1CCOCC1)NC1(C(F)(F)F)Oc2ccc(Cl)cc2O1 (stereo not given) returned Autofluor Jurkat 1.03, FPRL1 binder -6.6, VLA-4 antagonist 2.0, VLA-4 agonist 2.0, FPR binder 66.5* and 26S disassembly -3.0.
CCCNC(=O)N1CCN(S(=O)(=O)c2ccc(C)c(C)c2)CC1 was read as Autofluor Jurkat 1.08, FPRL1 binder 8.0, VLA-4 antagonist -4.5, VLA-4 agonist -0.5, FPR binder -5.7 and 26S disassembly -3.5.
`Cc1cccc(-c2c3c(=O)n(C)c(=O)n(C)c3cn2-c2ccc(O)cc2)c1` gave Autofluor Jurkat 1.08, FPRL1 binder -1.0, VLA-4 antagonist 12.0, VLA-4 agonist -8.5, FPR binder -3.6 and 26S disassembly 0.0.
Screening CCOC(=O)C1=C(C)Nc2nnnn2C1c1c[nH]c2ccccc12 (stereo not given) returned Autofluor Jurkat 1.14, FPRL1 binder -4.9, VLA-4 antagonist -17.5, VLA-4 agonist 6.5, FPR binder 2.7 and 26S disassembly 0.6.
For COc1cccc2sc(Nc3nnc(-c4cccs4)o3)nc12 the results were Autofluor Jurkat 1.16, FPRL1 binder -17.3, VLA-4 antagonist inconclusive, VLA-4 agonist inconclusive, FPR binder 5.0 and 26S disassembly -0.8.
Screening Cc1ccc(NC(=O)C2CCCN(S(=O)(=O)c3cccs3)C2)cc1 (stereo not given) returned Autofluor Jurkat 1.14, FPRL1 binder 10.6, VLA-4 antagonist 67.5*, VLA-4 agonist -13.0, FPR binder -4.6 and 26S disassembly -0.9.
COc1ccc(CCN2CCC(Nc3nc4ccccc4n3Cc3ccc(F)cc3)CC2)cc1 was read as Autofluor Jurkat 2.57*, FPRL1 binder 0.4, VLA-4 antagonist inconclusive, VLA-4 agonist inconclusive, FPR binder -8.2 and 26S disassembly 1.1.
Screening Cc1nc2c3c(-c4ccccc4)nc(N4CCOCC4)nc3nn2c(C)c1CCC(=O)O returned Autofluor Jurkat 1.16, FPRL1 binder 2.3, VLA-4 antagonist -3.0, VLA-4 agonist -1.5, FPR binder -5.8 and 26S disassembly 0.2.
`CN(C)c1nc(N)nc(N(c2ccccc2)c2ccccc2)n1` gave Autofluor Jurkat 1.06, FPRL1 binder 10.1, VLA-4 antagonist 1.0, VLA-4 agonist 2.0, FPR binder -6.9 and 26S disassembly -0.3.
`COc1ccc(N2CCN(C(=O)CN3C(=O)C4CC=CCC4C3=O)CC2)cc1` (stereo not given) gave Autofluor Jurkat 1, FPRL1 binder 7.0, VLA-4 antagonist 2.0, VLA-4 agonist 0.0, FPR binder -3.1 and 26S disassembly 4.0.
`COCC(C)NC(=O)NC1(C(F)(F)F)Oc2ccc(Cl)cc2O1` (stereo not given) gave Autofluor Jurkat 1.01, FPRL1 binder 2.5, VLA-4 antagonist -8.0, VLA-4 agonist 1.0, FPR binder 6.2 and 26S disassembly -0.7.
